About 310 (2.8%) of roughly 11,000 compounds were called active. Cut-off read from the data, not from the text of the source: active = activity change below about -85%; inactive = the rest. The entries come from a sample that favours actives as a whole.

The assay deals with intestinal alkaline phosphatase [Mus musculus]. Nature of the assay: activators of mouse IAP, confirmation, biochemical, luminescence, single concentration (AID 434970). The note with it: purified mouse IAP, CDP-Star luminescence, 30 min, at 10 µM; activation factor: measured here: IAP activation factor, stronger effect = higher value; activity change, negative = activation: stronger effect = lower value.
Turning to `CCOC(=O)C1=CN(Cc2cccc(-c3ccc4c(c3)OCO4)c2)S(=O)(=O)N(C)C1C` (stereo unspecified), the activation factor amounted to 1 and the activity change, negative = activation is -0.3% (inactive).
In the same order, the values of `OC[C@@H]1[C@@H](c2ccc(Cl)cc2)C(c2cccc(Cl)c2)=NN1c1ccccc1` are 2.2 and -120% (active).
For `O=C(Nc1ccccc1)Nc1cccc(C(F)(F)F)c1` the same measures were 1.82 and -82.1% (inactive).
As to `COc1ccc(C2=NOC(Cn3nc(-c4ccccc4)cc3C(=O)NCc3cccs3)C2)cc1` (stereo unspecified), the activation factor came to 1.82 and the activity change, negative = activation is -81.5% (inactive).
In the same order, the values of `CCOC(=O)c1ccc(NC(=O)NC2CC3CCC(C2)N3Cc2nnnn2Cc2ccco2)cc1` (stereo unspecified) are 1.95 and -94.8% (inactive).
In the same order, the values of `CCc1cc(Cn2nc(-c3ccccc3)cc2C(=O)NCc2cccc(C(F)(F)F)c2)on1` are 2.52 and -152% (active).
In the same order, the values of `CC(C)(C)N(NC(=O)Nc1ccc(Cl)c(Cl)c1)C(=O)c1ccccc1` are 3.95 and -295% (active).
Take `CCN([C@H](CO)CC(C)C)S(=O)(=O)c1ccccc1`: the activation factor is 1.09 and the activity change, negative = activation is -8.75% (inactive).
On to `COc1ccc(CC(NC(C)=O)C(=O)NC2CCN(C(=O)c3cnccn3)CC2)cc1` (stereo unspecified), for which the activation factor amounted to 0.93 and the activity change, negative = activation is 7% (inactive).
For `Cc1cc(C(=O)CSc2nnc(-c3cccc(F)c3)n2N)c(C)n1Cc1ccc2c(c1)OCO2`, the activation factor was found to be 0.849 and the activity change, negative = activation was 15.2% (inactive).
For `Cc1cc(C)cc(NC(=S)NCc2ccc3c(c2)OCO3)c1`, the activation factor is 1.81 and the activity change, negative = activation was -80.9% (inactive).
On to `Fc1cc(NC(=S)NCc2ccc(CNC(=S)Nc3ccc(Cl)c(F)c3)cc2)ccc1Cl`, for which the activation factor came to 1.44 and the activity change, negative = activation is -44.1% (inactive).
In the same order, the values of `CCN(CC)S(=O)(=O)c1cccc(-c2nnc(SCC(=O)c3cc(C)n(C)c3C)o2)c1` are 0.772 and 22.8% (inactive).
For `CCOC(=O)C1=CN(Cc2ccc(Br)cc2)S(=O)(=O)NC1C` (stereo unspecified), the activation factor is 0.968 and the activity change, negative = activation is 3.25% (inactive).
In the same order, the values of `C/C(=N\NC(=O)c1nn(C)cc1Br)c1cccc(NC(=O)C2CCCC2)c1` are 1.03 and -3.45% (inactive).
For `COc1ccc(NC(=O)N2CCCC2C(=O)Nc2ccc(C)c(Cl)c2)cc1` (stereo unspecified) the same measures were 1.12 and -12.4% (inactive).
As for `Cn1c(CCN2CCOCC2)nc2cc(NC(=O)COc3ccc(Cl)cc3)ccc21`, the activation factor came to 0.927 and the activity change, negative = activation is 7.3% (inactive).
For `COc1cc(NC(=O)c2ccccc2)cc(OC)c1` the same measures were 0.99 and 0.95% (inactive).
In the same order, the values of `Cc1ccc(N2C(=O)/C(=C/c3ccco3)SC2=S)cc1` are 0.396 and 60.5% (inactive).
In the same order, the values of `COC(=O)c1cccc(NC(=O)Nc2ccc(Cl)c(Cl)c2)c1` are 1.89 and -88.6% (inactive).
In the case of `COc1cccc(NC(=O)NC(C)C2CC3CCC2C3)c1` (stereo unspecified), the activation factor is 1.97 and the activity change, negative = activation is -96.6% (active).
For `COc1ccc(Cl)cc1NC(=O)CCc1ccccc1` the same measures were 0.97 and 3% (inactive).
For `COc1cccc(OCC(=O)Nc2ccccc2NC(C)=O)c1` the same measures were 1.08 and -8.25% (inactive).
For `CCOc1ccc(NC(=O)CN(C)CC(=O)NC2CCCc3ccccc32)cc1OCC` (stereo unspecified) the same measures were 1.1 and -9.8% (inactive).
As to `N#C/C(=C/c1ccco1)C(N)=S`, the activation factor came out at 0.434 and the activity change, negative = activation is 56.5% (inactive).
In the same order, the values of `CC(C)(C)c1ccc(OCc2nc(-c3ccccn3)no2)c(Br)c1` are 0.924 and 7.55% (inactive).
For `Cn1c(C(=O)NCc2ccccc2)cc2oc3ccccc3c21` the same measures were 1.14 and -14.4% (inactive).
As to `O=[N+]([O-])c1ccc2n[nH]nc2c1`, the activation factor is 1.02 and the activity change, negative = activation is -2.4% (inactive).
For `COc1ccc(CNC(=O)C(C)n2ccc3cc(S(=O)(=O)N4CCCCCC4)ccc32)cc1` (stereo unspecified) the same measures were 1.91 and -90.9% (inactive).
On to `O=C(CSc1nc2cccnc2n1Cc1ccccc1)N1CCCC1`, for which the activation factor was found to be 1.07 and the activity change, negative = activation was -7.2% (inactive).
For `Cc1nn(C)cc1CNC(=O)c1cccc(Br)c1` the same measures were 1.12 and -11.8% (inactive).
In the same order, the values of `COc1cc(NC(=O)NCC2CCN(Cc3ccccc3C)CC2)cc(OC)c1OC` are 2.9 and -190% (active).
Regarding `O=S(=O)(Nc1ccccc1)c1ccc(Oc2ncc(C(F)(F)F)cc2Cl)cc1`, the activation factor came out at 0.903 and the activity change, negative = activation is 9.65% (inactive).
For the compound `CCOC(=O)C1=C(C)N(C[C@@H]2CC[C@@H](Cc3ccc(-c4ccccc4)cc3)O2)C(=O)NC1c1ccc(-c2ccccc2)cc1` (stereo partly specified), the activation factor came to 1.12 and the activity change, negative = activation is -12.1% (inactive).
For `O=C(Nc1cc(Cl)cc(Cl)c1)c1cnn2cccnc12` the same measures were 0.974 and 2.55% (inactive).
Regarding `COc1ccc(C2/C=C\CN(C(=O)OCC3c4ccccc4-c4ccccc43)CC(=O)N2Cc2cccc(F)c2)cc1` (stereo unspecified), the activation factor turned out to be 1.1 and the activity change, negative = activation was -10.4% (inactive).
For `CCn1c(NCc2ccc(N(C)C)cc2)nc2ccccc21` the same measures were 1.11 and -10.6% (inactive).
For `O=C(CCN1CCN(C/C=C/c2ccccc2)CC1)Nc1ccccc1` the same measures were 1.08 and -8% (inactive).
For `O=C(Nc1ccc(S(=O)(=O)N2CCOCC2)cc1)C1CCCCC1` the same measures were 0.984 and 1.6% (inactive).
For the compound `Cc1cc(Br)cc2c1NC(=O)C2(c1c(C)n(C)n(-c2ccccc2)c1=O)c1c(C)n(C)n(-c2ccccc2)c1=O`, the activation factor came out at 1.02 and the activity change, negative = activation is -2.5% (inactive).
For `CCC(C)OC(=O)C1=C(C)NC2=C(C(=O)C(C(=O)OC)C(C)C2)C1c1ccc(N(C)C)cc1` (stereo unspecified) the same measures were 1.06 and -6.35% (inactive).
`COc1ccc(S(=O)(=O)N(C)C[C@H]2Oc3ccc(NC(=O)Nc4ccccc4)cc3C(=O)N([C@H](C)CO)C[C@@H]2C)cc1`: the activation factor is 2.15 and the activity change, negative = activation was -115% (active).
On to `CCOC(=O)Cn1cnc([N+](=O)[O-])n1`, for which the activation factor was 0.92 and the activity change, negative = activation is 8% (inactive).
For `CCOc1ccccc1N(CC(=O)Nc1ccc(C)cc1)S(C)(=O)=O` the same measures were 0.98 and 2.05% (inactive).
For `CC[C@]12c3[nH]c4cc(CCC(=O)N(C)C)ccc4c3CCN1C(=O)[C@@H](CC(=O)NC/C=C(\C)CCC=C(C)C)C[C@@H]2C(=O)N1CCN(C(=O)C2CC2)CC1` the same measures were 1.09 and -9.3% (inactive).
With `COc1ccc(C2CC(c3ccccc3F)=NN2c2ccc(S(N)(=O)=O)cc2)cc1` (stereo unspecified), the activation factor was 2.13 and the activity change, negative = activation was -113% (active).
For `C[C@@H]1CN([C@@H](C)CO)C(=O)c2cc(NC(=O)Nc3ccccc3)ccc2O[C@H]1CN(C)C(=O)Nc1cccc2ccccc12` the same measures were 1.8 and -79.6% (inactive).
As for `O=C(Nc1ccccc1Cl)C1CCN(Cc2cnn(-c3ccccc3)c2-n2cccc2)CC1`, the activation factor is 1.02 and the activity change, negative = activation is -1.6% (inactive).
With `CCc1ccc(NC(=S)NC2CC3CCCC(C2)N3Cc2cccs2)cc1` (stereo unspecified), the activation factor is 1.88 and the activity change, negative = activation is -87.8% (inactive).
With `CCc1cccc(CC)c1NC(=O)CSc1nc2ccc(N3C(=O)C4C5C=CC(C5)C4C3=O)cc2s1` (stereo unspecified), the activation factor was 0.959 and the activity change, negative = activation was 4.1% (inactive).
As for `Cc1ccc(NCc2nnc(SCC(N)=O)n2CC2CCCO2)c(C)c1` (stereo unspecified), the activation factor was found to be 1.09 and the activity change, negative = activation was -9.4% (inactive).
For `Cc1cc(OCC(=O)Nc2cccc(S(=O)(=O)N3CCCCC3)c2)ccc1Cl` the same measures were 1.81 and -81.3% (inactive).
In the same order, the values of `Cc1ccccc1OCC(=O)OC(C)CN1CCN(C)CC1` (stereo unspecified) are 0.998 and 0.2% (inactive).
For `CCOc1cccc(CN2CCC(n3nccc3NC(=O)CCCc3ccccc3)CC2)c1`, the activation factor turned out to be 2.3 and the activity change, negative = activation was -130% (active).
For `O=S1(=O)c2ccccc2OC(COCc2ccccc2)CN1Cc1ccccc1` (stereo unspecified) the same measures were 1.13 and -13.2% (inactive).
In the same order, the values of `CC(C)=CCC/C(C)=C/CNC(=O)C[C@H]1C[C@H](C(=O)N(C(C)C)C(C)C)[C@@]2(C)c3[nH]c4ccc(Cl)cc4c3CCN2C1=O` are 1.25 and -25.1% (inactive).
For `COc1ccc(S(=O)(=O)N(C)C[C@H]2Oc3ccc(NC(=O)NC4CCCCC4)cc3C(=O)N([C@H](C)CO)C[C@@H]2C)cc1` the same measures were 2.74 and -174% (active).
Regarding `Cc1ccc(NC(=S)NCCSc2ccc(Cl)cc2)cc1`, the activation factor is 1.45 and the activity change, negative = activation is -45.4% (inactive).
For `O=C(Nc1ccc2c(c1)OCCO2)C1CCN(S(=O)(=O)c2cccc3nsnc23)CC1` the same measures were 0.988 and 1.25% (inactive).
For `Cc1cc(C)cc(NC(=O)Cn2c(-c3ccccc3Cl)nc3ccccc32)c1` the same measures were 2.48 and -148% (active).
For `CC(O)c1cccc(NC(=O)Nc2cccc(NC(=O)Nc3cccc(C(C)O)c3)c2)c1` (stereo unspecified) the same measures were 1.89 and -88.9% (active).
On to `O=C(O)C1=C(C(=O)Nc2ccc(F)c(Cl)c2)CCCC1`, for which the activation factor is 0.98 and the activity change, negative = activation was 2% (inactive).
For the compound `O=C(NCc1ccccc1)NC1CC2CCC(C1)N2Cc1ccco1` (stereo unspecified), the activation factor was found to be 1.08 and the activity change, negative = activation was -7.85% (inactive).
In the same order, the values of `O=C(Nc1ccc(C(=O)N2CCCCC2)cc1)Nc1cccc(Cl)c1` are 2.39 and -139% (active).
For `O=S(=O)(c1ccc(F)cc1)N1CCN(CC(O)COCc2cccs2)CC1` (stereo unspecified) the same measures were 0.928 and 7.2% (inactive).
In the same order, the values of `CSCC[C@H](N)C(=O)NC[C@H]1O[C@@H](n2cnc3c(N)ncnc32)[C@H](O)[C@@H]1O` are 0.994 and 0.55% (inactive).
Take `CCCCCCNC(=O)N[C@@H](C(=O)NCCC[C@H]1CN2C(=NC[C@@H]2Cc2ccccc2)N1CCc1cccc(OC)c1)C(C)C`: the activation factor stood at 3.11 and the activity change, negative = activation is -211% (active).
In the same order, the values of `C=CCNc1nc(Nc2ccc(OC)cc2)nc(OC)n1` are 0.992 and 0.8% (inactive).
`CCC(C)c1ccc(NC(=O)C2CC2)cc1` (stereo unspecified): the activation factor came out at 1.07 and the activity change, negative = activation is -7.35% (inactive).
For `C#CCOCCOCCOCCNc1nc(N2CCN(C(=O)CCCCCCCCCCNC(=O)Cn3cc(C[C@@H](C)O)nn3)CC2)nc(N2CCN(C(=O)CCCCCCCCCCNC(=O)[C@@H]([C@H](C)CC)n3cc(CCCCCN)nn3)CC2)n1` the same measures were 5.59 and -459% (active).
For `COc1ccc2c(C)c(C(=O)O)oc2c1` the same measures were 0.933 and 6.65% (inactive).
On to `CCOC(=O)c1sc(N=NC2=C(O)CCCC2=O)c(C(=O)OCC)c1C`, for which the activation factor worked out at 0.794 and the activity change, negative = activation was 20.6% (inactive).
In the same order, the values of `Cc1cccc(NC(=S)NC2CCSc3ccccc32)c1` (stereo unspecified) are 3.43 and -242% (active).
For `COc1ccc(NC(=O)Nc2ccc3c(c2)C(=O)N([C@H](C)CO)C[C@H](C)[C@@H](CN(C)S(=O)(=O)c2ccc(F)cc2)O3)cc1` the same measures were 2.01 and -101% (active).
On to `CCOC(=O)c1c(-c2ccccc2)csc1NC(=O)COc1ccc2c(C)cc(=O)oc2c1`, for which the activation factor was determined as 0.967 and the activity change, negative = activation was 3.3% (inactive).
In the same order, the values of `COc1cccc(-c2cc(C(=O)Nc3cc(C)nn3-c3ccccc3)no2)c1` are 1.1 and -10.2% (inactive).
With `CCCCNc1nc2c(c(=O)n(C)c(=O)n2C)n1Cc1cccc(OC)c1`, the activation factor was 1.04 and the activity change, negative = activation is -4.2% (inactive).
In the same order, the values of `FC(F)Sc1ccc(NC(=S)NC2CCCC2)cc1` are 1.23 and -22.6% (inactive).
Turning to `COc1ccc(C2=NO[C@@H]3C(=O)N(c4cccc(C)c4C)C(=O)[C@H]23)cc1OC`, the activation factor was 0.93 and the activity change, negative = activation was 6.95% (inactive).
For `COc1cc(CNc2ncnc3c2[nH]c2ccc(C)cc23)cc(OC)c1` the same measures were 2.97 and -197% (active).
`COc1ccc(C2=NOC(Cn3nc(-c4ccccc4)cc3C(=O)NCc3cccc(C(F)(F)F)c3)C2)cc1` (stereo unspecified): the activation factor is 1.83 and the activity change, negative = activation was -83.5% (inactive).
For `COc1ccc(CN2C3CCCC2CC(NC(=O)Nc2ccccc2C)C3)cc1` (stereo unspecified) the same measures were 2.43 and -143% (active).
In the same order, the values of `Cc1cc(C)n2cc(CSc3nnnn3-c3ccccc3)nc2n1` are 0.946 and 5.45% (inactive).
For `CCC1CCC(NC(=O)Nc2cccc(OC)c2)CC1` (stereo unspecified) the same measures were 2.37 and -137% (active).
Turning to `CC(=O)c1cccc(NC(=O)Nc2cccnc2)c1`, the activation factor was found to be 1 and the activity change, negative = activation was -0.35% (inactive).
Turning to `CC(C)[C@H]1COCCS(=O)(=O)N1Cc1ccccc1-c1cccc2c1oc1ccccc12`, the activation factor was 0.927 and the activity change, negative = activation was 7.3% (inactive).
For `CC(C)c1ccc(CN2CCC(C(=O)NCc3cccnc3)CC2)cc1` the same measures were 1.04 and -4.3% (inactive).
In the same order, the values of `COc1ccc(CNC(=O)NCc2ccc(OC)c(OC)c2)cc1OC` are 1.09 and -9% (inactive).

Source of the values: PubChem BioAssay AID434970 (Sanford-Burnham Center for Chemical Genomics, 2010).
